PubChem BioAssay (Tox21)
Records with an inconclusive call do not appear. A call without a number means that no potency is given here. Activity calls are given as the source filed them. The call rests on the fitted dose curve.

target: Muscarinic acetylcholine receptor M1 (Homo sapiens) (UniProt P11229); assay: Cholinergic receptor muscarinic 1 (CHRM1) small molecule antagonists, cell-based qHTS assay (AID 1963588); conditions: CHRM1-CHO antagonist mode, calcium flux fluorescence; series mostly up to 61.5 µM; further: nearly all actives have a fitted effect of over 40% in size
Sequence (P11229 whole entry, looked up): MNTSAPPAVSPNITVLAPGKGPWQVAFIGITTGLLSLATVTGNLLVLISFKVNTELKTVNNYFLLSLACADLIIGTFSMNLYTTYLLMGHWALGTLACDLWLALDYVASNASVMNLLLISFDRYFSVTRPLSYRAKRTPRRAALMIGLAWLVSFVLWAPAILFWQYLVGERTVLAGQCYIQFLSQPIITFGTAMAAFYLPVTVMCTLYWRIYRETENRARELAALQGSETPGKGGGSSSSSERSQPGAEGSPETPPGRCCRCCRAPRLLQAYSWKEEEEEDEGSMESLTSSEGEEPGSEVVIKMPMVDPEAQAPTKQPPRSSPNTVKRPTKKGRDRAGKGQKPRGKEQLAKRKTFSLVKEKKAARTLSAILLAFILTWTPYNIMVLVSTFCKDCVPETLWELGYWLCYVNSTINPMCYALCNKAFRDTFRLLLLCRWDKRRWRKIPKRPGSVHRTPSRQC
From the text: National Center for Advancing Translational Sciences [NCATS]
Division of Preclinical Innovation [DPI]
U.S. Environmental Protection Agency [EPA]
National Institutes of Environmental Health Sciences [NIEHS]
National Toxicology Program [NTP]
U.S. Food and Drug Administration [FDA]
The CHRM1 is a muscarinic receptor. This receptor plays a crucial role in learning and memory processes and has long been identified as a promising therapeutic target for the improvement of cognitive decline in Alzheimer's disease (AD). The CHRM1-CHO cell line stably expressing human muscarinic acetylcholine receptor M1 (CHRM1) can be used for screening agonists and antagonists of interactions between CHRM1 and its ligands. The CHRM1-CHO Calcium Flux Assay is a homogeneous fluorescence-based assay for detecting the intracellular calcium level using FDSS kinetic plate reader system.
Tox21 Assay Protocol Summary:
CHRM1-CHO cells were dispensed at 1000 cells/3uL/well in 1536-well black-clear bottom plates using a Multidrop Dispenser. After the assay plates were incubated at a 37 C/5% CO2 incubator for 18 h, 3 uL of Dye Loading Buffer was transferred to the assay plate by a Flying Reagent Dispenser. The assay plates were incubated at 37 C for 1h. For antagonist mode, 23 nL of compounds dissolved in DMSO, positive controls or DMSO only was transferred to the assay plate by a pin tool. After 5 min incubation at room temperature, 1.5 uL of acetylcholine at 50nM was added to each well. The fluorescence intensity in the plates was measured using FDSS 7000EX kinetic plate reader for 3 min at 1 sec intervals. Each test compound was measured at 15 concentrations in three independent runs.
Potency means the concentration at half of the fitted maximal effect.

Compound | Potency
Cc1ccc(C)c2ccccc12 | inactive
CC(C)CBr | inactive
COC(=O)C1(O)c2ccccc2-c2ccccc21 | inactive
CCC(=O)C(CCN(C)C)(c1ccccc1)c1ccccc1 | 11.6 µM (active)
Cc1nc(N(C)C)nc(OC(=O)N(C)C)c1C | inactive
CSCC[C@H](NC(=O)[C@H](Cc1c[nH]c2ccccc12)NC(=O)CCNC(=O)OC(C)(C)C)C(=O)N[C@@H](CC(=O)O)C(=O)N[C@@H](Cc1ccccc1)C(N)=O | inactive
OCCBr | inactive
CCCCN(CCCC)C(=S)[S-].CCCCN(CCCC)C(=S)[S-].[Ni+2] | inactive
C1CCC(C2CCCCC2)CC1 | inactive
CC(C)(c1ccccc1)c1ccc(O)cc1 | inactive
O=[N+]([O-])c1cc(Cl)c(Cl)cc1Cl | inactive
COC(=O)c1ccccc1S(=O)(=O)NC(=O)Nc1nc(C)cc(C)n1 | inactive
CCNc1nc(NC(C)C(C)C)nc(SC)n1 (stereo not given) | inactive
CCOP(=O)(OCC)O/C(=C/Cl)c1ccc(Cl)cc1Cl | inactive
Oc1ccc(C2(c3ccc(O)cc3)CCCCC2)cc1 | inactive
Brc1cccc(-c2ccccc2)c1 | inactive
Cc1cc(C)c(C(=O)P(=O)(C(=O)c2c(C)cc(C)cc2C)c2ccccc2)c(C)c1 | inactive
O=C1CN=C(c2ccccc2)c2cc(Cl)ccc2N1CC1CC1 | inactive
CCN(CC)c1nc(C)cc(OP(=S)(OC)OC)n1 | inactive
COC(C)(C)CCC[C@H](C)C/C=C/C(C)=C/C(=O)OC(C)C | inactive

Compound | Potency
O=C(Cc1ccccc1)OCc1ccccc1 | inactive
CC(C)(C)NC[C@H](O)c1ccc(O)cc1Cl | inactive
Cc1ccccc1CO[C@@H]1C[C@@]2(C(C)C)CC[C@]1(C)O2 | inactive
CC(CCc1ccccc1)NC(C)C(O)c1ccc(O)cc1 (stereo not given) | inactive
Brc1ccc(Oc2ccc(Br)cc2Br)c(Br)c1 | inactive
CCOC(=O)COc1ccc(Cl)cc1Cl | inactive
C=C1C[C@@H]2[C@H](CC[C@]3(C)C(=O)CC[C@@H]23)[C@@]2(C)C=CC(=O)C=C12 | inactive
CCC(=O)c1ccc(Cl)cc1 | inactive
CCCSP(=S)(OCC)Oc1ccc(Cl)cc1Cl (stereo not given) | inactive
O=C1C=CC(=O)c2ccccc21 | inactive
COc1cc(CC(C)N)cc(OC)c1OC (stereo not given) | inactive
CCC1(CC)C(=O)NC(=O)NC1=O | inactive
O=S(=O)(O)F | inactive
Clc1ccc2ccccc2c1 | inactive
O=C(CBr)OCc1ccccc1 | inactive
O=C(O)c1c(Cl)ccc2cc(Cl)cnc12 | inactive
CC(=O)O.CC(=O)O.CC(=O)O.CC(=O)O.CC(=O)O.CC(=O)O.CC(=O)O.O.O.[Cr].[Cr].[Cr] | inactive
CC(O)C#N (stereo not given) | inactive
N#CCc1ccc(Cl)cc1 | inactive
C=CC(=O)OCCN(C)C | inactive
